Compounds with a hit are over-represented: about 13% of the library has one in this group of screens.
4-MU autofl – compound fluoresces in the 4-MU spectral region; compound autofluorescence, 340/450 nm, 4-MU equivalents; active compounds read high; max dye-equivalent concentration, M; 59,000 tested, 11% active; AID 589; in the data active = max dye-equivalent concentration above about 10 nM; inconclusive = mostly about 1.1 nM to 9.6 nM
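Compounds in 100 mM Tris, pH 8.0, sat 15 min at room temperature before fluorescence was read at 340 nm excitation/450 nm emission; a per-plate six-point 4-MU standard curve converted signals to dye-equivalent concentration at each compound concentration.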
A350 autofl – compounds fluorescent in Alexa 350 spectral region. Compound autofluorescence, 340/450 nm, Alexa 350 dye-equivalents; active compounds read high. 59,000 tested, 11% active. max dye-equivalent concentration, M. AID 590; in the data active = max dye-equivalent concentration above about 10 nM; inconclusive = mostly about 1.1 nM to 9.6 nM
HADH2 inh – HADH2 (human) dehydrogenase inhibition. 73,000 tested, 3.4% active. recombinant HADH2, NADH fluorescence, beta-hydroxybutyryl-CoA. Q99714. Potency, µM (top dose mostly 57.1 µM), inactives show top-dose activity change, negative = inhibition, actives largely listed as inhibitors; note: potency is the fitted concentration of half-maximal effect; % is set by controls: 0 for no effect and ±100 for the full control effect; nearly all actives have a fitted effect of over 60% in size
Target sequence (Q99714 whole entry, looked up, one chain of several): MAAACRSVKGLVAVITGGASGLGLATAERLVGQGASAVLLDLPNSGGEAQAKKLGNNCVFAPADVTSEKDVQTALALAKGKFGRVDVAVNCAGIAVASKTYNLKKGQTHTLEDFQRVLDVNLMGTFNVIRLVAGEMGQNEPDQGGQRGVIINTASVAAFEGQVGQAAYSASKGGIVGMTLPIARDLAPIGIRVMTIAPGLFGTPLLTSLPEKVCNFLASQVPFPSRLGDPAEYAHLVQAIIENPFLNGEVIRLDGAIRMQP
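Activity measured as NADH fluorescence gain (360/450 nm), taken as the change between first and last reads of a 4-min kinetic run. Conditions: pH 9.0 Tris buffer, 20 nM E. coli-expressed His-tagged enzyme, 1 mM NAD+, 90 uM beta-hydroxybutyryl-CoA; 15-min compound preincubation.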
AID923 – qHTS Assay for Allosteric/Competitive Inhibitors of Caspase-1: Spectroscopic Profiling in AFC Spectral Region | 75,000 tested, 1.1% active | AID 923, 2007 | Potency, µM (titrated, usually from 57.5 µM), without a hit: top-dose fluorescence increase, usual class: activators | compound fluorescence, AFC spectral region (405/520 nm); note: potency is the fitted concentration of half-maximal effect; 0% is about no effect
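Titrations up to 57 uM read every 20 sec for 3 min (405/520 nm) with 50 nM caspase 1 and 5 uM Ac-WEHD-AFC, pH 7.5 HEPES buffer. Fluorescence-vs-time intercept gave baseline, scaled against on-plate AFC standard.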
HSD17B inh – inhibitors of human HSD17B10 dehydrogenase. AID 893. Q99714. recombinant HSD17B10, NADH fluorescence kinetic. Potency, µM (series often up to 57.1 µM), without a hit: top-dose activity change, negative = inhibition, actives largely listed as inhibitors. 75,000 tested, 7.6% active;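 note: the protocol describes HADH2 (HSD17B10) and not the HSD17B4 of the title; potency is the fitted concentration of half-maximal effect; % is set by controls: 0 for no effect and ±100 for the full control effect; nearly all actives have a fitted effect of over 70% in size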
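Enzyme plus compound, 15 min room temperature; substrate mix added (NAD+ 1 mM, beta-hydroxybutyryl-CoA 90 uM final); plates read kinetically for NADH fluorescence. HADH2 was His-tagged, E. coli-derived, 20 nM.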
* marks the source's active call; other numbers are inactive results; [ ] = another dose, or the depositor's remark. Unless noted, calls come from the whole dose curve; as a rule, active = well fitted curve in the direction sought with a large enough effect; inconclusive = small, poorly fitted or top-dose-only effect, or another doubt; inactive = no such curve, though single readings can be large; an effect the other way counts as inactive or inconclusive.

What do the screens show for `CCCc1cc(=O)n2[nH]c(C)c(-c3ccccc3)c2n1`?
4-MU autofl: inactive; A350 autofl: inactive; HADH2 inh: -23%; AID923: 0%; HSD17B inh: 32µM*

Results for C=CCc1cccc(C2C(C)CCC3C(=O)N4C(CCC(C)C4c4cccc(CC=C)c4)C(=O)N32)c1 (configuration not stated) ?
HADH2 inh: 3%[11.4 µM]; AID923: -1%[11.5 µM]; HSD17B inh: 6%[11.4 µM]

What do the screens show for `Cn1c(NCCO)nc2c(c1=O)C1(CCCCC1)Cc1ccccc1-2`?
HADH2 inh: 32µM*; AID923: 0%; HSD17B inh: 32µM*

How did CCOC(=O)CSC1=NC(=O)CS1 do in these assays?
4-MU autofl: inactive; A350 autofl: inactive; HADH2 inh: 13µM*; AID923: 9%; HSD17B inh: -3%

What do the screens show for `O=C1CC2(CCCC2)CC(=O)N1CCNC[C@H]1COc2ccccc2O1`?
HADH2 inh: 7%; AID923: -1%; HSD17B inh: -2%

Results for Cc1ccc(N=Cc2nc(-c3ccco3)oc2O)cc1 ?
4-MU autofl: inconclusive; A350 autofl: 1e-08M*; HADH2 inh: 2%; AID923: 3%; HSD17B inh: 0%

How did CCCS(=O)(=O)N1CCCC(C(=O)N2CCC(Cc3ccccc3)CC2)C1 (configuration not stated) do in these assays?
4-MU autofl: inactive; A350 autofl: inactive; HADH2 inh: 0%; AID923: 1%; HSD17B inh: 6%

Results for CC(C)C[C@@H](CC(=O)N[C@@H](CCC(=O)O)CC(=O)O)NC(=O)[C@@H]1CCCC[C@H]1NC(=O)C[C@@H](NC(=O)C[C@H](CO)NC(=O)[C@@H]1CNCC[C@H]1N)C(C)C ?
HADH2 inh: 31%

What do the screens show for `N#Cc1nc(-c2ccc(Cl)cc2)oc1NCCc1ccccn1`?
4-MU autofl: inconclusive; A350 autofl: inconclusive; HADH2 inh: -10%; AID923: -2%; HSD17B inh: 0.79µM*

Results for COC(=O)N1CCC2(CCN(Cc3ccc(C#N)cc3)CC2)CC1 ?
4-MU autofl: inactive; A350 autofl: inactive; HADH2 inh: inconclusive; AID923: -2%; HSD17B inh: 12%

Results for COC(=O)n1c(=S)oc2cc(Cl)ccc21 ?
4-MU autofl: inactive; A350 autofl: inactive; HADH2 inh: 7.9µM*; AID923: 0%; HSD17B inh: -21%

How did Cc1ccccc1-c1ccc2ncnc(NCc3cccs3)c2c1 do in these assays?
4-MU autofl: inactive; A350 autofl: inactive; HADH2 inh: -22%; AID923: 1%; HSD17B inh: 2%

How did Cc1ccc(N2CCN(CCC(=O)O)CC2)cc1 do in these assays?
4-MU autofl: inactive; A350 autofl: inactive; HADH2 inh: -1%[11.4 µM]; AID923: -2%[11.5 µM]; HSD17B inh: -1%[11.4 µM]

How did O=C(Nc1cnn(Cc2ccc(F)cc2)c1)c1cc(-c2cccs2)on1 do in these assays?
4-MU autofl: inactive; A350 autofl: inactive; HADH2 inh: -9%; AID923: 0%; HSD17B inh: 25µM*

Results for O=C(OC1Cc2c(O)cc(O)cc2OC1c1cc(O)c(O)c(O)c1-c1c(C2Oc3cc(O)cc(O)c3CC2OC(=O)c2cc(O)c(O)c(O)c2)cc(O)c(O)c1O)c1cc(O)c(O)c(O)c1 (configuration not stated) ?
AID923: -3%; HSD17B inh: 7.9µM*

What do the screens show for `c1ccc(-c2csc3ncnc(NCCN4CCOCC4)c23)cc1`?
4-MU autofl: inactive; A350 autofl: inactive; HADH2 inh: 6%; AID923: -1%; HSD17B inh: 17%

What do the screens show for `Nc1cccc(OCc2nc(N)nc(N)c2-c2ccc(Cl)cc2)c1`?
4-MU autofl: inactive; A350 autofl: inactive; HADH2 inh: 5%[11.4 µM]; AID923: 1%[11.5 µM]; HSD17B inh: 5%[11.4 µM]

How did Cc1[nH]n2c(=O)cc(C(C)(C)C)nc2c1-c1ccccc1 do in these assays?
4-MU autofl: inactive; A350 autofl: inactive; HADH2 inh: inconclusive; AID923: -1%; HSD17B inh: 25µM*

How did Cc1cc(=O)oc(C)c1C(=O)Nc1ccc2nsnc2c1 do in these assays?
4-MU autofl: 5.8e-08M*; A350 autofl: 6.6e-08M*
